# Lamin A splicing = LMNA splicing modulation | HeLa LMNA splicing GFP/RFP minigene ratio, 48 h | 200,000 compounds, 0.01% hits | Potency, µM (titrated, usually from 46.1 µM), for the others: at the highest dose ratio change, negative = inhibition, hits mostly inhibitors; active = well fitted inhibition curve with a large enough effect in the signal ratio, with a control signal flat, not every such curve was filed as active; inconclusive = small, poorly fitted or top-dose-only effect, or effect the other way, or a change in a side signal; the % refers to the signal ratio
#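 Read-out is the ratio of GFP to DsRed2 object intensity, acquired by 488 nm laser-scanning cytometry on HeLa lamin A-EGFP minigene reporter cells. Compound incubation 48 hrs at 37 °C in Opti-MEM with 2% FBS; DMSO 0.5% final.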
# IMPase Li cell = IMPase inhibition in cells with lithium potentiation; CHO-M1 cells, IP1 TR-FRET (IP-One), carbachol + lithium; Potency, µM (series often up to 59.4 µM), for inactives: at the highest dose activity, negative = IMPase inhibition, actives largely listed as inhibitors; 210,000 compounds, 0.35% hits; AID 1457; active = well fitted curve in the direction sought with a large enough effect; inconclusive = small, poorly fitted or top-dose-only effect, or another doubt; inactive = no such curve, though single readings can be large; an effect the other way counts as inactive or inconclusive;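 note: IP1 builds up when IMPase is blocked and the TR-FRET signal falls; plate controls were basal vehicle for no effect and high inhibitor control for full effect; nearly all actives have a fitted effect of over 50% in size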
#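 Concentration–response in CHO-M1 cells, lithium-potentiated; 30 min at 37C. IP1 detected by competitive TR-FRET after 10 min lysis at RT. Hill-fitted AC50.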
# HPGD block = inhibitors of human 15-hydroxyprostaglandin dehydrogenase (HPGD) | purified HPGD, NADH fluorescence kinetic, PGE2 substrate | 150,000 compounds, 4.3% hits | Potency, µM, for inactives: at the highest dose activity change, negative = inhibition, hits mostly inhibitors | AID 894
# Target sequence (P15428 whole entry, looked up): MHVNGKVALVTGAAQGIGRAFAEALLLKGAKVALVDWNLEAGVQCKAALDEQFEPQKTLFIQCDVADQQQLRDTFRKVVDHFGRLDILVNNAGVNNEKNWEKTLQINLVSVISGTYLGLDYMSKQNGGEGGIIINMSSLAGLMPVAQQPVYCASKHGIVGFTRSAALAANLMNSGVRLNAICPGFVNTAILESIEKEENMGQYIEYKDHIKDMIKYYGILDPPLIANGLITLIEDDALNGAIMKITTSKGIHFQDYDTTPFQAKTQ
#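 NADH formation kinetics: reaction with 30 uM PGE2 and 1 mM NAD+ (final), 20 nM enzyme, Tris-HCl pH 8 with Tween 20, after 15 min compound preincubation at room temperature. Fluorescence change, last versus first of five reads.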
# KinaseGlo FLuc = Kinase-Glo luciferase inhibition (counter-screen); Q27757; Kinase-Glo luciferase, ATP luminescence, 8 min; Potency, µM (highest dose often 38.3 µM), for the others: at the highest dose activity change, negative = inhibition, usual class: inhibitors; 200,000 compounds, 0.28% hits; active = well fitted curve in the direction sought with a large enough effect; inconclusive = small, poorly fitted or top-dose-only effect, or another doubt; inactive = no such curve, though single readings can be large; an effect the other way counts as inactive or inconclusive; note: nearly all actives have a fitted effect of over 60% in size
#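 Light output from Kinase-Glo luciferase with luciferin and 10 uM ATP in 50 mM imidazole pH 7.2, KCl, MgCl2, Tween 20, BSA; compound pin-delivered, 8-min ambient incubation, then luminescence read.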
# ALDH1A1 inh = ALDH1A1 (human) enzyme inhibition. P00352. Purified ALDH1A1, NADH fluorescence, propionaldehyde substrate. Potency, µM (highest dose often 75.3 µM), for the others: at the highest dose activity, negative = inhibition, most hits filed as inhibitors. 220,000 compounds, 7.3% hits;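 note: plate controls were no enzyme wells and a reference inhibitor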
# Target sequence (P00352 whole entry, looked up): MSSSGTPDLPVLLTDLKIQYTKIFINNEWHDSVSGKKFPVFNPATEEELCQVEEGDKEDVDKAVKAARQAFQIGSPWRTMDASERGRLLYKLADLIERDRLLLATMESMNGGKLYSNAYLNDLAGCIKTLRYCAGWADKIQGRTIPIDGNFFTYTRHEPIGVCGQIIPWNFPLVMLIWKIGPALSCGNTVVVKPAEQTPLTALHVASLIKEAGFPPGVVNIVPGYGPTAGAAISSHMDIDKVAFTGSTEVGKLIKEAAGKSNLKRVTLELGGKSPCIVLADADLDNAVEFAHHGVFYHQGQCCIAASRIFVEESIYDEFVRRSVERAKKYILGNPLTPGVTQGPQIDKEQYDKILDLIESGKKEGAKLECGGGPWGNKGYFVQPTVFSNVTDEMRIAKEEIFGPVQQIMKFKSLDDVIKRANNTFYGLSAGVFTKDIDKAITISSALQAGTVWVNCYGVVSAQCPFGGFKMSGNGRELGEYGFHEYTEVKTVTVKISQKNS
# Active calls of the source: *; ? = inconclusive; . = no result shown; [ ] = remark or other dose. Only some compounds are listed: those with a hit (about 9% of all), similar ones and a draw of the others. Unless noted, calls come from the whole dose curve; as a rule, active = well fitted inhibition curve with a large enough effect (not every such curve was filed as active); inconclusive = small, poorly fitted or top-dose-only effect, or another doubt; inactive = no such curve, though single readings can be large or run the other way. Unless noted, % is set by controls: 0 for no effect and ±100 for the full control effect; potency is the fitted concentration of half-maximal effect.
SMILES,Lamin A splicing,IMPase Li cell,HPGD block,KinaseGlo FLuc,ALDH1A1 inh
CSc1ccccc1NC(=O)c1ccc(Cl)s1,-7.8%,38.3%[38.3 µM],20µM*,-8.5%,?
CC1CCCN(C(=O)C(C)Nc2cc(Cl)ccc2N2CCOCC2)C1 (stereo not drawn),.,9.5%,.,-10.8%,10µM*
C=C(C)OC(C)=O,.,7.2%,-7.3%,.,-7.2%
COc1ccc(C(=O)Nc2cccc(OC)c2)cc1,0.8%,9.7%[38.3 µM],-24.2%,7.94µM*,?
Cc1ccc(C(=O)c2oc3ccccc3c2NC(=O)c2cc(-c3ccccc3)on2)cc1F,20.1%[46 µM],.,.,.,.
CCOC(=O)c1nnn(-c2nonc2N)c1CSc1nnc(N)s1,.,3.1%,.,0.8%,-0.3%
COc1ccc(CCC(=O)Nc2sccc2C#N)cc1,-7.9%[46 µM],9.7%,.,-14.8%,-0.6%
CCCCOc1ccccc1NC(=O)CC1Nc2ccccc2NC1=O (stereo not drawn),6.4%,1.3%[38.3 µM],-6.9%,2.5%,14.1µM*
Cc1ccccc1C(=O)Nn1c(C)ccc1C,16.3%[46 µM],-4.4%,.,-1.1%,9.7%
CCOC(=O)CNC(=O)CSc1nnc(SCC(=O)NCC(=O)OCC)s1,4.4%,-3.8%[38.3 µM],?,-5.0%,0.251µM*
C=CCN1C(c2ccc(OCC)cc2)=CS/C1=C(\C#N)c1nnc2n1CCCCC2,?,32.7%[38.3 µM],28.2µM*,-2.6%,14.1µM*
CC(C)=CCN1CCN(Cc2cnc(N3CCOCC3)s2)CC1CCO (stereo not drawn),.,0.7%,.,-3.4%,25.1µM*
CCO[C@H]1OC(C(=O)N2CCN(C)CC2)=C[C@@H](C2CC2)[C@@H]1CCCO,.,-2.6%,.,.,-11.6%
CC(C)c1ccc(NC(=O)CSC2=Nc3ccccc3C3=NC(CC(=O)NCc4cccs4)C(=O)N23)cc1 (stereo not drawn),1.3%[46 µM],.,.,.,.
O=c1c(-c2ccco2)[n+]([O-])c2ccccc2n1OCc1ccccc1[N+](=O)[O-],.,13.6%,.,0.1%,14.1µM*
CCN(CC(=O)Nc1ccc2c(c1)OCCO2)Cc1cc(=O)oc2c(C)c(C)ccc12,5.6%,11.7%[38.3 µM],-17.4%,-3.8%,15.8µM*
Cc1onc(-c2ccccc2Cl)c1C(=O)NC(=S)NCCc1ccccc1,8.9%,7.5%,-8.2%,0.3%,0.8%
Cc1ccc(-n2ncc3c(=O)n(CC#N)cnc32)cc1C,18.9%,-14.3%[38.3 µM],-23.6%,-1.6%,15.8µM*
O=C(COC(=O)c1ccccc1Br)NCCN1C(=O)CSC1=O,-21.3%[46 µM],-16.3%,.,0.6%,14.1µM*
OCC1(CCc2ccccc2)CCN(Cc2ccc(OC(F)F)cc2)CC1,.,7.7%,.,-1.8%,2.6%
Cc1nc2sc3c(c2c(=O)n1NC(=O)CCBr)CCCC3,.,2.3%,.,-1.1%,14.1µM*
O=C(c1cccs1)N1CCN(Cc2ccccc2[N+](=O)[O-])CC1,?,-1.6%,-4.7%,-0.1%,25.1µM*
C[C@@H]1C=C[C@](Cc2ccccc2)(C(=O)NCCN2CCOCC2)N1C(=O)c1ccccc1,.,-8.7%,-6.4%,1.4%,0.8%
CC1(C)CC(=O)C(/C=N/n2c(C(F)(F)F)nc3ccccc3c2=O)=C(O)C1,12.1%,-4.2%[38.3 µM],-26.4%,4.5%,25.1µM*
O=C(c1cccc(F)c1)N1CCC[C@@]2(CCN(Cc3ccccc3)C2)C1,.,7.2%,17.8µM*,-1.4%,-6.7%
SMILES,Lamin A splicing,IMPase Li cell,HPGD block,KinaseGlo FLuc,ALDH1A1 inh
CNCc1ccccc1Sc1cccc(O)c1,5.9%,-7.9%,1.3%,-5.2%,12.1%
CCN(CC)c1ccc(NC(=O)COc2ccccc2C)cc1S(=O)(=O)Nc1ccccc1OC,-7.7%,-1.1%,28.2µM*,0.9%,11.9µM*
CN1C(=O)/C(=N/OC(=O)c2ccccc2)c2ccccc21,11.3%,8.5%[38.3 µM],14.1µM*,-1.5%,?
Cc1cc2occ(CC(=O)NC3CCCc4ccccc43)c2cc1C (stereo not drawn),-18.9%,10.3%,-9.4%,0.8%,2.24µM*
CCCOc1ncnc2c1sc1nc3c(cc12)COC(C)(C)C3,0.9%[46 µM],8.7%,.,1.0%,?
O=C(c1cccc(F)c1)N1CCC2(CC1)CN(C(c1ccccc1)c1ccccc1)C2,.,0.4%,-13.8%,-0.7%,?
COc1cc(/C=N/NC(=S)NC2CC3CCC2C3)ccc1O (stereo not drawn),?,.,.,.,17.8µM*
COc1cccc(NC(=O)CN(C)C(C)C(=O)Nc2ccc(S(=O)(=O)N3CCCC3)cc2)c1 (stereo not drawn),-16.6%[46 µM],4.3%,.,-5.5%,?
CCCC(=O)N1CCCC(c2nc(-c3cccc(OC)c3)no2)C1 (stereo not drawn),?,2.9%,.,-3.4%,5.7%
Cc1noc(C)c1CSCC(=O)N1CCN(c2ccc([N+](=O)[O-])cc2)CC1,?,61.6%[38.3 µM],-7.3%,1.5%,22.4µM*
CC1(C)C(=O)Nc2ccccc2N1C(=O)Cn1ncc(Cl)c(Cl)c1=O,.,.,.,.,1.12µM*
CSc1nc(-c2cccs2)c(C#N)c(=O)[nH]1,5.2%[46 µM],.,.,.,?
CC(C)CN1CC[C@@]2(CCCN(C(=O)c3ccco3)C2)C1,.,7.1%,-4.5%,-0.8%,0.447µM*
CC/C=C\C/C=C\C/C=C\C/C=C\C/C=C\C/C=C\CCC(=O)O,.,-7.3%,-7.2%,-1.1%,22.4µM*
O=C(CSc1nc(=O)[nH]c2c1CCC2)NCc1ccccc1Cl,-8.2%[46 µM],.,.,.,.
CC(=Nc1ccccc1)Nc1ccccc1,13.1%,13.2%[38.3 µM],-7.3%,0.1%,2.3%
O=C(c1cccc2ccccc12)N1CCN(c2ccc([N+](=O)[O-])c(N3CCOCC3)c2)CC1,-14.2%,8.6%,-18.9%,2.1%,10µM*
O=C(NC(=S)Nc1c(F)cc(F)cc1Br)c1ccc2c(c1)OCCO2,.,17.3%,.,1.9%,?
Cc1ccc([N+](=O)[O-])cc1NC(=S)NC(=O)CC(C)(C)C,21.8%,14.6%[38.3 µM],15.8µM*,-1.7%,-14.2%
CCOC(=O)C1CCN(C(=O)c2cc3c(=O)n4ccccc4nc3n2C)CC1,-3.5%[46 µM],-18.9%,.,-0.8%,?
COc1ccccc1NS(=O)(=O)c1cc(NC(=O)CNC(=O)c2cc(C)cc(C)c2)ccc1C,?,3.7%,-4.4%,-1.9%,-14.0%
O=C(Nc1c2c(nn1-c1ccc(F)cc1)CS(=O)C2)c1ccc(S(=O)(=O)N2CCOCC2)cc1 (stereo not drawn),27.8%[46 µM],3.6%,.,-0.4%,?
C=CCNC(=O)CSc1ccc(Cl)cc1,3.5%,16.3%[38.3 µM],-14.6%,6.6%,13.5%
COc1ccc(C2CCCN2C(=S)Nc2cccc(Cl)c2C)cc1OC (stereo not drawn),3.7%[46 µM],7.5%,.,-0.4%,?
CCOC(=O)c1c(NC(=O)Cc2cccs2)sc(C(=O)NC2CCCC2)c1C,8.3%,?,-1.1%,0.8%,14.3%
Cc1ccccc1CCN(C(=O)Cn1nnc2ccccc21)C(C(=O)NCC1CCCO1)c1nc2ccccc2n1C (stereo not drawn),-13.4%,-5.2%,-13.8%,-2.0%,1.4%
O=S(=O)(CCOc1ccccc1)N1CCOCC1,-1.4%,-8.4%,5.8%,3.2%,20µM*
CCOC(=O)c1c(C)c(C(=O)Nc2ccc3c(c2)OCCO3)c(C)n1CC,?,-3.0%[38.3 µM],-10.6%,-1.6%,-8.0%
CCCCc1n[nH]c2c1/C(=N/O)CC(c1ccccc1)C2 (stereo not drawn),?,0.5%[38.3 µM],2.51µM*,-2.8%,-2.2%
CNCc1ccccc1Sc1cc(O)ccc1O,-14.0%,17.3%,8.91µM*,-1.0%,0.794µM*

# Screening data (PubChem)
